Measured values: PubChem BioAssay

biological target: Torsin-1A-interacting protein 1 (Homo sapiens) (UniProt Q5JTV8); assay: LAP1 binders from COS7 cell lysate, primary screen, small-molecule microarray, 635/667 nm fluorescence (AID 1116); details: COS7-hLAP1 lysate binding, 635 nm fluorescence, higher = more signal
Sequence (Q5JTV8 whole entry, looked up): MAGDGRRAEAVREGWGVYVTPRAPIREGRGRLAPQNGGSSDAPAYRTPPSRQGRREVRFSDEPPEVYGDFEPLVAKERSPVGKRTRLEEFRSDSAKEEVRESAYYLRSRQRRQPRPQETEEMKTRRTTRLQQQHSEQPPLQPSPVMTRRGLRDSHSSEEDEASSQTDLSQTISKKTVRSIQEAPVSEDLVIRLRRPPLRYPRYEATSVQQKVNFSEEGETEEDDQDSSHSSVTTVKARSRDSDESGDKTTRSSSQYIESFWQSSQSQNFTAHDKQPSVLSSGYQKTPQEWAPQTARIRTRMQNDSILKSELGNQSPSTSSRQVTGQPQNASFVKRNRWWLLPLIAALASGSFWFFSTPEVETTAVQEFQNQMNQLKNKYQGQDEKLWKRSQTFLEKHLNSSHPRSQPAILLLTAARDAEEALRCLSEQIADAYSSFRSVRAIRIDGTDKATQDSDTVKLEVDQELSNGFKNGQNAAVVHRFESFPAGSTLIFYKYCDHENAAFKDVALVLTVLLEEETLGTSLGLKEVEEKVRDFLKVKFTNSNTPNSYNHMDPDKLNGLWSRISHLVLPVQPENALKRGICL

Row | Structure (SMILES) | composite z-score
1 | CC(C)(C)OC(=O)CC[C@@]1(C(=O)NCc2ccccc2)N=C(c2ccc(OCCCO)cc2)O[C@@H]1c1ccccc1N=[N+]=[N-] | 0.899
2 | C=CC[C@@]1(C(=O)N2CCOCC2)N=C(c2ccc(OCCCO)cc2)O[C@@H]1c1ccccc1CN=[N+]=[N-] | 1.72
3 | COC(=O)[C@@]1(Cc2ccc(F)cc2)[C@H]2c3cc(C(=O)N4CCCC4)n(CCc4ccc(O)c(O)c4)c3C[C@H]2CN1C(=O)c1ccccc1 | 0.661
4 | CCOC(=O)C[C@H]1[C@H](OC(=O)c2cc3ccccc3oc2=O)[C@@H](NC(=O)c2ccc(-c3ccccc3)cc2)c2cc(OCCCO)ccc2N1C(=O)c1ccc2ccccc2n1 | 0.624
5 | COc1ccc([Si](C)(C)[C@H]2[C@H](CCn3cc([C@H](O)c4ccccc4)nn3)O[C@@]3(C(=O)N(Cc4ccc(N5C(=O)c6cccc7cccc5c67)cc4)c4ccccc43)[C@@H]2C)cc1 | 0.112
6 | C[C@@H]1NC(=O)[C@@]23C(=O)N[C@@H](Cc4ccccc4)C2[C@H](C)[C@@]2(C)O[C@H]2C3/C=C/C/C=C\CNC(=O)[C@@H]2CCCN2C1=O (some centres not stated) | -0.313
7 | COC(=O)[C@@]1(Cc2ccccc2)[C@H]2c3cc(C(=O)N(C)C)n(Cc4c(CO)[nH]cc(C)c4=O)c3C[C@H]2CN1C(=O)c1ccccc1 | 0.37
8 | COC(=O)CCCCCCC(=O)Nc1ccc(NC(=O)CCCC[P+](c2ccccc2)(c2ccccc2)c2ccccc2)cc1 | 0.533

biological target: Alpha-bungarotoxin (Bungarus multicinctus) (UniProt P60615); assay: alpha-bungarotoxin binders on microarray, profiling panel, artefact control for SMM control protein annotation, biochemical, small-molecule microarray, Alexa647 label, 635/667 nm fluorescence (AID 1117); details: alpha-BTX-A647 binding fluorescence, higher = more signal
Sequence (P60615 whole entry, looked up): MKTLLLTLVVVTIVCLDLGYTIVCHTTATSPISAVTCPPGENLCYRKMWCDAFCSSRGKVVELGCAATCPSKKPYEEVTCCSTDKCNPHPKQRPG

Row | Structure (SMILES) | composite z-score
9 | COc1ccc([Si](C)(C)[C@@H]2[C@@H](CC(=O)N3Cc4ccccc4C[C@H]3CO)O[C@]3(C(=O)N(C)c4ccccc43)[C@H]2C)cc1 | 0.794
10 | O=C(N1CCCCC1)[C@@]1(CCS(=O)(=O)c2ccccc2)COC(c2ccc(OCCCO)cc2)=N1 | 0.632
11 | O=C1NC(=O)C2C1C=CC(C(O)CCc1ccccc1)N2Nc1ccc(Cl)cc1Cl (configuration not stated) | 2.65
12 | C=CCC(OC(C)=O)[C@@H]1[C@@H](N(Cc2cc3ccccc3o2)C(=O)c2ccc(-c3ccccc3)cc2)c2cc(OCCCO)ccc2N1C(=O)c1ccc2ccccc2c1 (some centres not stated) | 0.264
13 | CCOC(=O)C[C@H]1[C@H](OC(=O)Cc2ccc3c(c2)OCO3)[C@@H](NC(=O)Cc2ccc(OC)cc2)c2cc(OCCCO)ccc2N1C(=O)c1ccc2ccccc2n1 | 0.424
14 | COC(=O)c1c2oc(c1C(=O)OC)C(=O)N(Cc1ccccc1)Cc1cn(nn1)C[C@H](Cc1ccccc1)NC(=O)N[C@H](CO)CC2 | -0.129
15 | NC(N)=NCCCn1cc(CNC(=O)[C@@H](N)Cc2ccccc2)nn1 | 0.0071
16 | NC(=O)N1C(=O)C2C(C1=O)C1C=C(CCCO)C2C(c2cccs2)N1Cc1cccc(OC(F)(F)F)c1 (configuration not stated) | 0.797
17 | CCOC(=O)C[C@H]1[C@H](OC(=O)c2cc3ccccc3oc2=O)[C@@H](NC(=O)Cc2ccc(OC)cc2)c2cc(OCCCO)ccc2N1C(=O)c1ccc2ccccc2n1 | 0.26
18 | COCCOC(=O)N1C(=O)[C@@]2(c3cc(C#CC4=CCCCC4)ccc31)[C@H](c1ccc(OCCO)cc1)N1[C@H](c3ccccc3)[C@H](c3ccccc3)OC(=O)[C@H]1[C@@H]2C(=O)NC[C@H](O)c1ccccc1 | 1.19
19 | COC(=O)c1nc2oc1CC[C@@H](CO)NC(=O)N(C)Cc1cnnn1C[C@H](Cc1ccccc1)NC2=O | 1.25
20 | CN1C(=O)C2C=CC(C(O)COCc3ccccc3)N(N(c3ccccc3)c3ccccc3)C2C1=O (configuration not stated) | 0.458
21 | COc1cc2c(cc1O)C(C)N(Cc1ccc([N+](=O)[O-])o1)CC2 (configuration not stated) | 1.95
22 | C=CCOC(=O)[C@H]1[C@@H]2C(=O)O[C@@H](c3ccccc3)[C@@H](c3ccccc3)N2[C@@H](c2ccc(OCCOC(=O)[C@@H]3C[C@@H]4C(=O)N[C@@H](CCCCN(C)C)C(=O)N4[C@@H]3c3ccc(O)cc3)cc2)[C@]12C(=O)Nc1ccccc12 | -0.23
23 | CCOC(=O)C1=C[C@@H](c2ccccc2)N(S(=O)(=O)c2ccc(C)cc2)[C@H]1c1ccccc1Cl | 1.04
24 | C[N+](C)(C)CCCCCCNC(=O)[C@H]1C[C@H]2C(=O)NCC(=O)N2[C@H]1c1ccc(O)cc1 | 0.713
25 | COc1cc(CO)cc(I)c1O[C@H]1C=C(C(=O)NCCO)C[C@@H](NCc2ccc(F)cc2)[C@@H]1O | 0.2
26 | COC1OC[C@]2(C)[C@H]3C4=C(CN2C(=O)OC(C)(C)C)[C@H](C)C(CO)C(CO)C4CC[C@@H]13 (some centres not stated) | 2.39
27 | O=C1O[C@H](c2ccccc2)[C@H](c2ccccc2)N2[C@H]1[C@@H](C(=O)Nc1nc3ccccc3s1)[C@]1(C(=O)Nc3ccc(C#CCCO)cc31)[C@H]2c1ccc(O)cc1 | 0.369
